Results reported in PubChem BioAssay (NCI).
Values joined by “and” are separate entries in the source; they are usually repeats but may differ in a detail not shown here. Identical values can stand only once. The panel holds about 83,000 compounds, 20% with a hit somewhere; the sample as a whole holds those more often.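 Growth was measured after 48 h exposure to one concentration of compound in 96-well plates. Values under 10 count as active.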 Unmarked numbers belong to inactive results. Active and inactive are the calls of the source.

Test system: MDA-MB-468 breast
Experiment: NCI-60 one-dose screen, 48 h (100 = growth as untreated, 0 = no growth, -100 = all killed)
Details: 10 µM unless noted

**Q.** Which growth does the source give for `CC1CCCCC[N+]12CCCC2` (stereo not given) here?
**A.** 99.4%

**Q.** How did the growth turn out when `Cc1c(C)n(CC(O)CNC2CCCCC2C)c2ccccc12` (stereo not given) was run?
**A.** -33.8% (active)

**Q.** How did the growth turn out when `Nc1ncnc(Nc2ccc(C(F)(F)F)cc2)n1` was run?
**A.** 108%

**Q.** Which growth does the source give for `O=[N+]([O-])c1cc[n+]([O-])cc1` here?
**A.** 98.1%

**Q.** How did the growth turn out when `C[C@@H](CO)[C@@H]1CC[C@]2(C(=O)N3CCN(C)CC3)CC[C@]3(C)[C@H](CC[C@@H]4[C@@]5(C)CC[C@H](O)C(C)(C)[C@@H]5CC[C@]43C)[C@@H]12` was run?
**A.** 61%

**Q.** With `COc1ccc(-c2nc(-c3ccccc3)c(-c3ccccc3)[nH]2)cc1OC1CCCCC1` as the compound, how does the growth read?
**A.** 73.1%

**Q.** Which growth does the source give for `COc1ccccc1OCC(O)CO` (stereo not given) here?
**A.** 114% and 92.9%

**Q.** With `O=C(C[P+](c1ccccc1)(c1ccccc1)c1ccccc1)c1ccccc1` as the compound, how does the growth read?
**A.** 103%

**Q.** With `COC(=O)[C@]12CC[C@@H](C)[C@H](C)[C@@H]1C1=CC[C@@H]3[C@@]4(C)C[C@@H](O)[C@H](O)[C@@](C)(CO)[C@@H]4[C@H](O)C[C@@]3(C)[C@]1(C)CC2` as the compound, how does the growth read?
**A.** -53% (active)

**Q.** `COC(=O)[C@H](Cc1cnc[nH]1)NC(=O)[C@@H](NC(=O)Nc1cc(C(F)(F)F)cc(C(F)(F)F)c1)C(C)C` was tested. Which growth did it give?
**A.** -60.9% [100 µM] (active)

**Q.** How did the growth turn out when `C=C(C)[C@@H]1CC[C@]2(C(=O)N3CCN(C)CC3)CC[C@]3(C)[C@H](CC[C@@H]4[C@@]5(C)C/C(=C/c6ccco6)C(=O)C(C)(C)[C@@H]5CC[C@]43C)[C@@H]12` was run?
**A.** 64.6%

**Q.** For `CC(=O)N=c1ccc2nc3c(cc(N)c4ccccc43)oc-2c1`, which growth is on record?
**A.** -44.5% (active)

**Q.** Which growth does the source give for `CCCCCCCCCCCC(=O)NC(C)(C)C(=O)N1CCCC1C(=O)NC(C)(C)C(=O)NC(C)(C)C(=O)N1CCCC1C(=O)NC(C)(C)C(=O)NC(C)(C)C(=O)N1CCCC1C(=O)NC(C)C(=O)NCCC(=O)NC(C)C(=O)NC(C)(C)C(=O)NC(C)(C)C(=O)NC(C)(C)C(=O)NCCC(=O)NC(C)(C)C(=O)NC(C)(C)C(=O)NC(C)(C)C(=O)NC(C)C(=O)NCCC(=O)O` (stereo not given) here?
**A.** -88.5% (active)

**Q.** `Nc1nc(-c2ccccc2)c(CCCOc2ccc(NC(=O)CBr)cc2)c(=O)[nH]1` was tested. Which growth did it give?
**A.** 104%

**Q.** `CC[C@@H]1NC(=O)[C@@H]2CCCCN2C(=O)[C@@H]2CCCN2C(=O)[C@@H](NC(=O)[C@H](Cc2cc(F)cc(F)c2)NC(=O)Nc2ccc(C3CC3)cc2F)[C@H](C)OC(=O)[C@@H]2C[C@@H](C)CN2C1=O` was tested. Which growth did it give?
**A.** -33.6% (active)

**Q.** How did the growth turn out when `SCc1ccc(CS)cc1` was run?
**A.** 111%

**Q.** With `CCN1C(=O)N(CC)C2C1NN=c1s/c(=C3\C(=O)N(CCC(C)C)c4ccccc43)c(=O)n12` (stereo not given) as the compound, how does the growth read?
**A.** 27.1%

**Q.** For `C=C1C(=O)O[C@H]2[C@H]1CC/C(COC(=O)NCc1cc(OC)c(OC)c(OC)c1)=C\CC[C@@]1(C)O[C@@H]21`, which growth is on record?
**A.** 35.4%

**Q.** Which growth does the source give for `Cc1ccc(Sc2ccccc2N)cc1` here?
**A.** 81.2%

**Q.** For `Cc1nn(-c2ccccc2)c(Cl)c1/C=N\N=c1/sc2ccccc2n1C`, which growth is on record?
**A.** 113%

**Q.** Which growth does the source give for `COc1ccc(-c2nc3sc(-c4ccccc4)c(-c4ccccc4)n3c2/C=C/c2ccc(F)cc2)cc1` here?
**A.** 82.7%

**Q.** `CC(=O)c1cc(C)c(OC(=O)c2ccccc2)c(C)c1` was tested. Which growth did it give?
**A.** 94%

**Q.** For `O=C(O)CCCCc1ccc([N+](=O)[O-])cc1`, which growth is on record?
**A.** 107% and 115%

**Q.** Which growth does the source give for `O=C(/C=C/c1cc2ccccc2[nH]c1=O)/C=C/c1cc2ccccc2[nH]c1=O` here?
**A.** -31.7% (active)

**Q.** For `COc1ccc(-c2cc(-c3cc(OC)ccc3OC)nc(SCC(=O)c3ccccc3)c2C#N)cc1`, which growth is on record?
**A.** 106%

**Q.** `CCN1C(=O)C(C)C=C(C)C=C1C` (stereo not given) was tested. Which growth did it give?
**A.** 110%

**Q.** How did the growth turn out when `O=C(/C(=C/c1ccc([N+](=O)[O-])cc1)SCc1ccc(F)cc1)c1ccc(F)cc1` was run?
**A.** 83.7%

**Q.** With `C[C@]12CC[C@@H]3c4cc(OC(F)F)c(O)cc4CC[C@H]3[C@@H]1CC[C@@H]2OS(N)(=O)=O` as the compound, how does the growth read?
**A.** -18.9% (active)

**Q.** For `CCOC(=O)c1sc(/N=C2\NC(=O)/C(=C/c3ccc(N4CCN(C)CC4)cc3)S2)nc1C`, which growth is on record?
**A.** 111%

**Q.** `CCCCCCCCCCCCN1C(C)=CS/C1=C\C=C\c1scc(C)[n+]1CCCCCCCCCCCC` was tested. Which growth did it give?
**A.** -23% (active)

**Q.** How did the growth turn out when `COc1ccc(C(=O)c2cc(C)c(OC)c(C)c2)cc1OC(=O)CCl` was run?
**A.** 37.7%

**Q.** Which growth does the source give for `Cn1cc(-c2ccc3cc(-c4ccc(CC(=O)Nc5cc(C(C)(C)C)nn5C)cc4)cnc3c2)cn1` here?
**A.** -6.24% (active)

**Q.** For `CC(N)C(Cc1ccc(Cl)cc1)c1ccc(Cl)cc1` (stereo not given), which growth is on record?
**A.** 41.6%

**Q.** For `O=C(Nc1cnn2ccc(N3CCC[C@@H]3c3cc(F)ccc3F)nc12)N1CC[C@H](O)C1`, which growth is on record?
**A.** 88.7%

**Q.** For `CC(C)(C)n1nnnc1C(Nc1cccc2c1OCO2)c1cc2cccc3ccc4cccc1c4c32` (stereo not given), which growth is on record?
**A.** 51.7%

**Q.** With `CC1CCCN(CCCCCOc2ccc3oc4ccccc4c(=O)c3c2)C1` (stereo not given) as the compound, how does the growth read?
**A.** 52.2%

**Q.** How did the growth turn out when `Cc1cn(-c2cc(NC(=O)c3cncc(C#Cc4cnc(N)c5ncccc45)c3)cc(C(F)(F)F)c2)cn1` was run?
**A.** 67.3%

**Q.** For `C=CCSc1nnc(-c2ccc(C(C)(C)C)cc2)n1-c1cccc(C(F)(F)F)c1`, which growth is on record?
**A.** 21.5%

**Q.** Which growth does the source give for `C=C1C(=O)O[C@H]2[C@H]1CC/C(COC(=O)c1cc3cc(OC)ccc3[nH]1)=C\CC[C@@]1(C)O[C@@H]21` here?
**A.** -76.3% (active)

**Q.** With `Clc1cccc(-c2cc(-c3ccc4c(c3)OCCO4)[nH]n2)c1` as the compound, how does the growth read?
**A.** 6.54% [25 µM] (active)
